# High-throughput results as filed in PubChem BioAssay.
# HT1080-NT tox = kills 2HG-producing HT-1080-NT fibrosarcoma cells; Potency, µM (top dose mostly 46.1 µM), inactives show top-dose activity, negative = less viability, most hits filed as cytotoxic; HT-1080-NT fibrosarcoma viability, CellTiter-Glo ATP luminescence, 48 h; AID 686970; 1.6% of 360,000 active;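 further: NT is the 2HG producing partner of a matched IDH1 knockdown line; potency means the concentration at half of the fitted maximal effect; 0% = DMSO-treated cells and -100% = media-only wells without cells; nearly all actives have a fitted effect of over 55% in size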
#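 Viability of the 2HG-overproducing fibrosarcoma line after 48 hours of compound exposure at 37 degrees C was determined by luminescence with CellTiter-Glo, and concentration-effect curves were then fitted and categorized.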
# ELG1 DNA repair = blocks ELG1-dependent DNA repair in HEK293T cells | HEK293T ELG1-luciferase reporter, luminescence, 16 h; DNA damage induced by 5-fluorouridine | Potency, µM (highest dose often 46.1 µM), inactives show top-dose activity change, negative = inhibition, actives largely listed as inhibitors | 2.3% of 330,000 active; further: potency means the concentration at half of the fitted maximal effect; nearly all actives have a fitted effect of over 55% in size
#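 In this reporter screen, reduction of luminescence relative to DMSO vehicle indicated activity. Compounds and 5-fluorouridine were added together to 2,000 cells per well, incubated for 16 hr at 37 °C, then developed with ONE-Glo.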
# HT1080 IDH1KD tx = kills HT-1080 cells with IDH1 knockdown. 2% of 360,000 active. Potency, µM (doses to about 46.1 µM), for the others: top-dose activity, negative = toxicity, hits mostly cytotoxic. AID 686971. HT-1080 IDH1 knockdown viability, ATP luminescence, 48 h;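 further: potency means the concentration at half of the fitted maximal effect; 0% = DMSO wells and -100% = cell-free medium wells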
#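 Assay cells: HT-1080 with IDH1 knockdown, 750 per well, RPMI/5% FBS. Exposure: 48 h at 37 °C following 2 h pre-incubation. Read: CellTiter-Glo luminescence; fitted concentration-response, curve class assigned.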
# DT40 TDP1 no CPT = qHTS for Inhibitors of human tyrosyl-DNA phosphodiesterase 1 (TDP1): qHTS in cells in absence of CPT | DT40 Tdp1-/- hTDP1 cells, no CPT, ATP luminescence, 48 h | Potency, µM (doses to about 46.2 µM), inactives show top-dose activity change, negative = growth inhibition, hits mostly inhibitors | 15% of 420,000 active | AID 686978, 2013; further: potency means the concentration at half of the fitted maximal effect; nearly all actives have a fitted effect of over 55% in size
#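 Stably hTDP1-transfected Tdp1-null chicken DT40 cells were treated with library compounds minus camptothecin and grown for at least 48 hr at 37 °C, after which cellular ATP was quantified by luminescence.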
# DT40 TDP1 CPT = DT40-hTDP1 cell growth loss with CPT; 12% of 420,000 active; chicken DT40 Tdp1-/-;hTDP1 cells + 20 nM CPT, ATP luminescence, 48 h; Potency, µM (highest dose often 46.2 µM), for the others: at the highest dose activity change, negative = growth inhibition, most hits filed as inhibitors; further: potency means the concentration at half of the fitted maximal effect; nearly all actives have a fitted effect of over 55% in size
#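 Chicken DT40 Tdp1-/- cells stably complemented with human TDP1 were seeded at 400 cells/well in medium containing 20 nM camptothecin, exposed to pin-transferred compounds, and grown at 37 °C for at least 48 hr. Viability was read as ATP luminescence.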
# IL-1B inflam inh = inhibitors of inflammasome signaling (IL-1 beta secretion). THP-1 LPS/ATP IL-1B secretion, AlphaLISA, 16 h; active compounds read low. activity change, % at 57.5 µM. 4.7% of 360,000 active; in the data active means activity change below about -50%; inconclusive means mostly about -30% to -49%
#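 Secreted IL-1B measured by AlphaLISA bead assay after 16 h compound exposure of THP-1 cells; compounds (final up to 57.5 uM) added 1 h before LPS (250 ng/mL) and ATP (1.25 mM) stimulation; lower signal means less secretion.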
# * hit, by the source's call; ? = inconclusive; · = no result shown; ! = a repeat was not active; [ ] = remark or other dose. Hits are enriched below; roughly 19% of the tested compounds scored in any of these assays. Unless noted, the call rests on the fitted dose curve; in most records, active means well fitted curve in the direction sought with a large enough effect; inconclusive means small, poorly fitted or top-dose-only effect, or another doubt; inactive means no such curve, though single readings can be large; an effect the other way counts as inactive or inconclusive. Unless noted, on the % scale 0 is the no-effect control and ±100 the full control effect.
SMILES,HT1080-NT tox,ELG1 DNA repair,HT1080 IDH1KD tx,DT40 TDP1 no CPT,DT40 TDP1 CPT,IL-1B inflam inh
CCCOc1ccc(N2C(=O)CC(N(Cc3ccc(OC)cc3)C(=S)Nc3ccccc3)C2=O)cc1 (centres undefined),-1%,?,-3%,?,-29%,-30
COc1cc2c(cc1OC)C(C)N(C(C)=O)CC2 (centres undefined),-1%,?,-6%,1%,-5%,11
COc1ccc(-c2ccc(NS(=O)(=O)c3cc(C)c(C)cc3C)cc2)nn1,·,·,·,?,21µM*,·
O=C(NCc1ccncc1)c1cccc(S(=O)(=O)N2CCc3ccccc32)c1,?,?,-17%,?,21µM*,-12
O=C(C1CCN(S(=O)(=O)c2cc(Cl)ccc2Cl)CC1)N1CCOCC1,-11%,-3%,-10%,-4%,-11%,-57*
CCOc1cccc(C(=O)Nc2ccc(NC(=O)c3cc4ccccc4o3)c(OC)c2)c1,?,1%,-12%,?,?,-1
CCc1ccc(Nc2nnc(SCC(=O)Nc3cccnc3Cl)s2)cc1,-2%,-21%,0%,-2%,-6%,21
O=c1c(-c2ccc(Cl)cc2)nc2cncnc2n1Cc1ccccc1Cl,·,·,·,1%,11%,·
CCN(CC)C(=O)C(c1ccccc1)S(=O)(=O)N1CCOCC1 (centres undefined),0%,·,?,-1%,-3%,0
Cc1ccc(C)c(Cn2cc(S(=O)(=O)c3ccc(Cl)cc3)c(=O)c3cc(F)ccc32)c1,·,·,·,26µM*,?,·
COc1cc(C(=O)NCC(c2ccccc2)N(C)C)ccc1OCc1c(C)noc1C (centres undefined),-20%,15%,?,?,16µM*,5
CCN(CC)Cc1ccc(NC(=O)c2sc3cc(Cl)ccc3c2Cl)cc1,7.3µM*,33%,23µM*,16µM*,?,·
O=C(c1cccnc1)C1CCCN(Cc2ccc3c(c2)CN(C(=O)c2cn4ccccc4n2)CCO3)C1 (centres undefined),·,·,·,?,-3%[9.04 µM],·
CS(=O)(=O)N1CCC2(CC1)CN(Cc1ccc(C#N)cc1)C2,·,·,·,-11%,11%,·
CCN1CCN(C(=O)c2ccccc2Nc2ccc(SC(F)F)cc2)CC1,-11%,-2%,-9%,-22%,-9%,?
Cc1ccc(C(=O)CSc2nnc(COc3cccc(C)c3)o2)cc1,-5%,1%,-2%,-17%,4%,13
COc1ccc(OC)c(NS(=O)(=O)c2ccc(SC)cc2)c1,?,?,?,16µM*,9.2µM*,36
CCOc1ccc2nc(N3CCC(C(=O)Nc4nnc(CC)s4)CC3)sc2c1,-3%,?,-3%,-1%,-26%,3
Cc1cccc(NC(=O)CC2SC(=O)N(c3ccccc3)C2=O)c1 (centres undefined),3%,16%,10%,5.2µM*,4.6µM*,8
CCCCCCCCNC1=CC(=O)CC(C)(C)C1,-16%,5%,-10%,16µM*,?,13
COc1cccc(NC(=O)CSc2nc(=O)n(Cc3ccccn3)c3c2CCC3)c1,·,·,·,-28%,7%,·
Cc1ccc(NC(=O)C2C(c3ccccc3)C=CC(c3ccccc3)C2C(=O)O)cc1 (centres undefined),-1%,-4%,-3%,21µM*,29µM*,18
COc1ccc(-c2nc(N3CCN(C)CC3)sc2-c2ccc(OC)cc2)cc1,-17%,2%,?,29µM*,?,-20
COc1cccc(NC(=S)NCc2ccc(F)cc2)c1,2%,7%,6%,1%,7%,8
Nc1cc2ccncc2c2ccccc12,-7%,1.8µM*,0%,10µM*,?,?
SMILES,HT1080-NT tox,ELG1 DNA repair,HT1080 IDH1KD tx,DT40 TDP1 no CPT,DT40 TDP1 CPT,IL-1B inflam inh
COc1ccc(NC(=O)c2oc3ccccc3c2NC(=O)COc2ccc(C(C)C)cc2)c(OC)c1,·,·,·,-18%,28%,·
COc1ccc(S(=O)(=O)Cc2ccc(C(=O)NCc3ccccc3)o2)cc1,-3%,0%,-2%,-11%,-19%,-3
CCc1cc(C(=O)Cc2ccc(F)cc2)c(O)cc1O,?,?,?,?,-11%,44
COc1cc(C(=O)OCC(=O)NC(=O)NCc2ccccc2)ccc1OC(F)F,1%,7%,-9%,-13%,3%,1
CC(C)=CCC/C(C)=C/CC/C(C)=C/CC/C(C)=C/CC1=C(C)C(=O)c2ccccc2C1=O,-6%,?,-20%,24µM*,27µM*!,0
CCCCN1CC[C@H]2C=CC[C@@H](C(=O)Nc3ccc(Cl)c(C(F)(F)F)c3)[C@H]2C1=O,13%,·,6%,10µM*,?,-22
O=C(c1cnsn1)N1CCOc2ccc(CN3CCOCC3)cc2C1,·,·,·,-13%,12%[9.04 µM],·
COC(=O)c1cc(-c2ccc(OC)cc2)n[nH]1,22%,?,2%,-1%,13%,6
COc1ccc(NC(=O)N(C)C[C@H]2Oc3c(NC(=O)C4CC4)cccc3C(=O)N([C@H](C)CO)C[C@@H]2C)cc1,15%,2%,6%,-7%,13%,0
NCCCC[C@H](NC(=O)[C@@H]1CCCN1C(=O)[C@@H]1CSSC[C@H](N)C(=O)N[C@@H](Cc2ccccc2)C(=O)N[C@@H](Cc2ccccc2)C(=O)N[C@@H](CCC(N)=O)C(=O)N[C@@H](CC(N)=O)C(=O)N1)C(=O)NCC(N)=O,·,·,·,-5%,-4%,·
COc1cc2nc(NC3CCN(C)CC3)nc(N3CCCN(C)CC3)c2cc1OC,9%,·,-3%,?,?,·
FC(F)(F)Oc1ccc(Nc2nc(N3CCOCC3)nc(N3CCOCC3)n2)cc1,28%,?,8%,16µM*,18µM*,-5
